Assay [1] deals with Nucleoli Translocation, AR (gene 367) (UniProt P10275). In words: UPITT_HCI_U2OS_AR_TIF2_Nucleoli_Antagonist: University of Pittsburgh U2OS Androgen Receptor-Transcriptional Intermediary Factor 2 (AR-TIF2) Antagonism High Content Imaging Assay for Nucleoli Translocation (AID 2283997; active = hit-call score of the fitted dose curve at least 0.9, where 1 is the maximum). The procedure, abridged: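 An antagonist-mode imaging screen: engineered U2OS (AR-RFP, TIF2-GFP) exposed to 20 uM compound, 0.2% DMSO. Activity reflects nucleolar red fluorescence change relative to DHT baseline.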
Nucleoli Translocation, AR (gene 367), sequence (P10275 whole entry, looked up): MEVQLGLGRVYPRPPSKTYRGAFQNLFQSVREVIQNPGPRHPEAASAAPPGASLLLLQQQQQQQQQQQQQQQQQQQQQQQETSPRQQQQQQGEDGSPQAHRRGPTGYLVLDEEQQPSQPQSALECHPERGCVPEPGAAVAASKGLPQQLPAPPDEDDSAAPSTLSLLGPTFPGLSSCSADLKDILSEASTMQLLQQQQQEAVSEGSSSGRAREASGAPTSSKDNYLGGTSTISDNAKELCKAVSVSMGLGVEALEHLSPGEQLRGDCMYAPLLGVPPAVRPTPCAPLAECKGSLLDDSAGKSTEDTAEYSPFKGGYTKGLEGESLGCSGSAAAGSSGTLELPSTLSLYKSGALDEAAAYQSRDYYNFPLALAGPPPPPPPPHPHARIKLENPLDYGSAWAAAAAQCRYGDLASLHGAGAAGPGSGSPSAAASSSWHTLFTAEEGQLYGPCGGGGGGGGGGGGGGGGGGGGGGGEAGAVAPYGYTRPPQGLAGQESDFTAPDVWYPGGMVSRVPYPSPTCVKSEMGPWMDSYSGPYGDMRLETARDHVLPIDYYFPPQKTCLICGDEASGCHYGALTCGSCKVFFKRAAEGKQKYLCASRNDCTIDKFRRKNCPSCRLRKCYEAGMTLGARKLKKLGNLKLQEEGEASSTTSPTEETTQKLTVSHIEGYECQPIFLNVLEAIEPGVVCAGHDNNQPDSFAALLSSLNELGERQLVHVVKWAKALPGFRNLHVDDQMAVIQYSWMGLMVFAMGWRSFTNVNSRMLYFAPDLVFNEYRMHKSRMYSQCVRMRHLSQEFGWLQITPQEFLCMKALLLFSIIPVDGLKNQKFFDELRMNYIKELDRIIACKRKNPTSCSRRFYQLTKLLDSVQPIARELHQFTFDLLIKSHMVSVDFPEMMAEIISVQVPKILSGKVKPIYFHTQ

Assay [2] shares this target. In words: UPITT_HCI_U2OS_AR_TIF2_Nucleoli_Agonist: University of Pittsburgh U2OS Androgen Receptor-Transcriptional Intermediary Factor 2 (AR-TIF2) Agonism High Content Imaging Assay for Nucleoli Translocation (AID 2283998; active = hit-call score of the fitted dose curve at least 0.9, where 1 is the maximum). The procedure, abridged: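 High-content images quantify nucleolar accumulation of RFP-fused AR in cells also expressing GFP-TIF2; the endpoint is fitted as signal gain versus DMSO controls across final concentrations of 0.195 to 50 uM.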

Assay [3] addresses Ratio of Nucleoli Translocation and Cytoplasm, AR (gene 367) (UniProt P10275). The assay can be described thus: UPITT_HCI_U2OS_AR_TIF2_Nucleoli_Cytoplasm_Ratio_Antagonist: University of Pittsburgh U2OS Androgen Receptor-Transcriptional Intermediary Factor 2 (AR-TIF2) Antagonism High Content Imaging Assay for Ratio of Nucleoli Translocation and Cytoplasm (AID 2283999; active = hit-call score of the fitted dose curve at least 0.9, where 1 is the maximum;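 also: antagonists lower the DHT-driven ratio of nucleolar to cytoplasmic red signal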). The procedure, abridged:
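Read-out is the ratio of nucleolar to cytoplasmic AR-RFP fluorescence, imaged by high-content microscopy in U2OS cells coexpressing TIF2-GFP. Single-point 20 uM screen, triplicate confirmation, then 0.195–50 uM dose response; activity referenced to DHT baseline.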

For assay [4] the target is unchanged. The assay can be described thus: UPITT_HCI_U2OS_AR_TIF2_Nucleoli_Cytoplasm_Ratio_Agonist: University of Pittsburgh U2OS Androgen Receptor-Transcriptional Intermediary Factor 2 (AR-TIF2) Agonism High Content Imaging Assay for Ratio of Nucleoli Translocation and Cytoplasm (AID 2284000; active = hit-call score of the fitted dose curve at least 0.9, where 1 is the maximum;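 also: hits raise the red nucleolar to cytoplasm ratio above vehicle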). The procedure, abridged:
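Primary screen at 20 uM final (0.2% DMSO), then triplicate confirmation and dose-response from 0.195 to 50 uM final (0.5% DMSO). Cells: U2OS with AR-RFP and TIF2-GFP. Endpoint is the nucleoli/cytoplasm red-fluorescence ratio, gain-of-signal vs DMSO.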

Assay [5] can be described thus: CCTE_Harrill_HTTr_Viability_MCF7: CCTE's 6-hour Cell Viability Assessment for the High-Throughput Transcriptomics (HTTr) Platform, in MCF-7 cells cultured in DMEM + 10% fetal bovine serum, Harrill Lab (AID 2284010). The method, boiled down: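 PI exclusion, high-content imaging; 8-pt dilution series, 6 h exposure; bidirectional fit vs DMSO (neg. ctrl/baseline); gain of signal = loss of membrane integrity.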

Assay [6] is described as follows: CCTE_Harrill_HTTr_Apoptosis_MCF7: CCTE's 6-hour Apoptosis Assessment for the High-Throughput Transcriptomics (HTTr) Platform, in MCF-7 cells cultured in DMEM + 10% fetal bovine serum, Harrill Lab (AID 2284011). The procedure, abridged:
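Apoptosis in MCF-7 cells grown in DMEM with 10% fetal bovine serum was scored after a six hour exposure by high content imaging of caspase-3/7 activation (CellEvent Caspase 3/7 Green), with DMSO serving as negative control and baseline.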

Assay [7] is described as follows: CCTE_Shafer_MEA_acute_spike_number: CCTE's Neural Acute Assay for Total Number of Spikes, Shafer Lab (AID 2284008).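 As to AC50: curve fitted for decrease in spike count so AC50 reflects inhibitors.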 The method, boiled down: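 Using an adaptive detector set to 8x rms noise, spikes were counted in 40-min windows before and after compound addition (0.03-40 uM) to rat cortical networks at 37 C; the well-level change from baseline was analysed relative to DMSO.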

The nature of assay [8]: CCTE_Shafer_MEA_acute_firing_rate_mean: CCTE's Neural Acute Assay for Mean Firing Rate, Shafer Lab (AID 2284009).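 Also: analyzed for loss of signal so actives lower firing rate relative to DMSO.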 The method, boiled down:
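Spontaneous spiking of primary rat cortical networks, DIV 13/15, 37 C. Compound 0.03-40 uM, n ≥3 wells; 40 min baseline vs 40 min treated. Endpoint fitted in loss-of-signal direction against DMSO.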

Assay [9] in a line: CCTE_Harrill_HTTr_CellCount_MCF7: CCTE's Cell Proliferation Assessment for the High-Throughput Transcriptomics (HTTr) Platform, Harrill Lab (AID 2284012; active = hit-call score of the fitted dose curve at least 0.9, where 1 is the maximum;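 also: count of Hoechst-stained nuclei per well by high-content imaging in MCF-7 cells; cells exposed to compound for six hours; intended direction is loss of nuclei count meaning fewer cells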). The procedure, abridged:
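Readout: Hoechst nuclear count by high-content imaging. MCF-7, 8-point dilution series, 6 h exposure. Bidirectional fit vs DMSO baseline.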

The nature of assay [10]: CCTE_Shafer_MEA_acute_burst_number: CCTE's Neural Acute Assay for Single-Electrode Bursts, Shafer Lab (AID 2284013). The method, boiled down:
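Burst totals were derived with adaptive spike detection (8x rms threshold) on filtered signals from rat cortical cultures; change relative to pre-treatment baseline after 40-min compound exposure (0.03-40 uM) was fitted in the negative direction against DMSO.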

Assay [11] in a line: CCTE_Shafer_MEA_acute_burst_duration_mean: CCTE's Neural Acute Assay for Mean Burst Duration, Shafer Lab (AID 2284014).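 Also: hits are decreases in mean burst duration relative to DMSO controls.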 The method, boiled down: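 Acute exposure of mature rat cortical networks (DIV 13 or 15) grown on microelectrode arrays to 0.03-40 uM compound. Mean burst duration compared with the 40-min pre-dose baseline over a 40-min post-dose recording at 37 C.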
Assay [12] can be described thus: CCTE_Shafer_MEA_acute_interburst_interval_mean: CCTE's Neural Acute Assay for Mean Interburst Interval, Shafer Lab (AID 2284016).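 Also: percent change of mean interburst interval versus each well's own pre-dose baseline; curves fitted for decrease in interburst interval relative to DMSO.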 The method, boiled down: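 MEA recording of spontaneous network bursting in primary rat cortical cultures; mean interburst interval was compared before and after a 40-min compound exposure (0.03-40 uM) and expressed as percent change, relative to DMSO.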

Assay [13] in a line: CCTE_Shafer_MEA_acute_burst_percentage_mean: CCTE's Neural Acute Assay for Percentage of Spikes in a Burst, Shafer Lab (AID 2284017).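 As to AC50: curve fitted for loss of signal so potency reflects decreased burst percentage.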 The method, boiled down: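 Compounds were tested at 0.03-40 uM on primary rat cortical neuron networks grown over microelectrodes, with at least three wells per compound. Spontaneous firing was recorded for 40 min before and 40 min after dosing, and the change in burst percentage was computed per well.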

The nature of assay [14]: CCTE_Shafer_MEA_acute_burst_percentage_std: CCTE's Neural Acute Assay for Standard Deviation of Burst Percentage, Shafer Lab (AID 2284018).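 Also: fitted in the negative direction so actives lower burst percentage SD.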 The procedure, abridged: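 Primary rat cortical neurons on 16-electrode MEA wells were recorded 40 min at baseline (DIV 13 or 15), then 40 min after compound (0.03-40 uM), at 37 C. Well value is SD across electrodes of spikes-in-bursts/total spikes; endpoint is percent change, DMSO-referenced.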

A short description of assay [15]: CCTE_Shafer_MEA_acute_per_network_burst_spike_number_mean: CCTE's Neural Acute Assay for Average Number of Spikes in a Network Burst, Shafer Lab (AID 2284019). The method, boiled down: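 Acute exposure of rat primary cortical networks (DIV 13/15) on MEAs; adaptive spike detection at 8x rms noise, 37 C. Percent change in spikes per network burst after 40 min with compound (0.03-40 uM), negative direction vs DMSO.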

Assay [16] can be described thus: CCTE_Harrill_HTTr_Apoptosis_PRF_DMEM_12hr: (Pilot) CCTE's 12-hour Apoptosis Assessment for the High-Throughput Transcriptomics (HTTr) Platform, in MCF-7 cells cultured in phenol red-free DMEM + 10% charcoal-stripped fetal bovine serum, Harrill Lab (AID 2283985). The method, boiled down:
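Caspase-3/7 activity by CellEvent Green high content imaging after 12 h compound exposure (eight concentrations) in MCF-7 grown in phenol red-free DMEM plus 10% charcoal-stripped serum; DMSO as baseline.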

A short description of assay [17]: CCTE_Harrill_HTTr_Apoptosis_PRF_DMEM_24hr: (Pilot) CCTE's 24-hour Apoptosis Assessment for the High-Throughput Transcriptomics (HTTr) Platform, in MCF-7 cells cultured in phenol red-free DMEM + 10% charcoal-stripped fetal bovine serum, Harrill Lab (AID 2283986). The method, boiled down:
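Eight concentrations tested for 24 h on MCF-7 grown in charcoal-stripped serum, phenol red-free DMEM. High content imaging of CellEvent Caspase 3/7 Green signal gives apoptosis read-out, fitted both ways relative to DMSO.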

For the next assay, the system named is DIO1 (gene 1733). The assay can be described thus: CCTE_GLTED_hDIO1: CCTE's human Deiodinase 1 (DIO1) Inhibition Assay, Great Lakes Toxicology and Ecology Division (GLTED) Lab (AID 2283987; active = hit-call score of the fitted dose curve at least 0.9, where 1 is the maximum;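 also: isolated human DIO1 enzyme in a cell-free setup rather than cells; enzyme activity read as free iodide liberated from substrate via Sandell-Kolthoff colorimetry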). The method, boiled down:
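Chemicals are tested on human DIO1 without cells for 3 h. Uninhibited enzyme frees iodide, which speeds cerium(IV) reduction by arsenic and is read by spectrophotometry.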

A short description of assay [18]: CCTE_Simmons_MITO_inhib_resp_rate: CCTE's HepG2 Seahorse XF Respirometric Screening Assay at Inhibited Respiratory State [full ETC block], Simmons Lab (AID 2284006). To be noted: actives raise or lower the signal. The procedure, abridged:
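OCR read-out in the inhibited phase following rotenone/antimycin A, after compound and FCCP injections, in HepG2 cells. Seven concentrations (125 nM to 100 uM final), three biological replicates, 6-min cycles over 72 min; DMSO baseline.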

Results filed as inconclusive are left out. Activity calls are given as the source filed them. The calls were made as follows, unless noted: active = hit-call score of the fitted dose curve at least 0.9, where 1 is the maximum; inactive = score below 0.9.

Ratio of Nucleoli Translocation and Cytoplasm, AR (gene 367), sequence (P10275 whole entry, looked up): as above

As for `O=C(Nc1ccccc1)c1ccccc1I`, the molecule was classed as inactive in [1], in assay [2], in assay [3], in [4], in [5] and in assay [6].
As to `ClC1=C(Cl)[C@]2(Cl)[C@H]3[C@H]([C@@H]4C=C[C@H]3C4)[C@@]1(Cl)C2(Cl)Cl`, the call in assay [7], in assay [8], in [5], in assay [6], in assay [9] and in [10] was inactive. Also, the result in [11], in [12], in [13], in assay [14] and in assay [15] was inactive.
Consider `CS(=O)(=O)NC(=O)c1cc(Oc2ccc(C(F)(F)F)cc2Cl)ccc1[N+](=O)[O-]`, for which the result in assay [16], in [17], in assay [5], in assay [6] and in assay [9] was inactive.
For orientation: AC50 means the midpoint of the concentration-response curve, whichever way the signal moves. As to `CN(C)[C@@H]1C(=O)C(C(N)=O)=C(O)[C@@]2(O)C(=O)C3=C(O)c4c(O)cccc4[C@@](C)(O)[C@H]3C[C@@H]12`, the AC50 in the assay with DIO1 (gene 1733) was 56.9 µM (active). In addition, the result in assay [5], in assay [6] and in assay [9] was inactive.
In the case of `Cc1ccc(N)c(N)c1`, the call in [7], in assay [8], in assay [5], in assay [6], in assay [9] and in assay [10] was inactive. Further, the result in assay [11], in assay [12], in assay [14] and in assay [15] was inactive. Moreover, in assay [13], the AC50 is 20 µM (active).
As to `Oc1ccc2ccc3cccc4ccc1c2c34`, the AC50 was 100 µM (active) with DIO1 (gene 1733) and 48.2 µM (active) in [6]. Besides, the result in [5] was inactive.
For the molecule `CNC(=O)Oc1cccc2c1OC(C)(C)C2`, the call in assay [1], in assay [3], in [5] and in assay [6] was inactive.
Regarding `COc1cc(C=O)cc2c1[C@H](COC(N)=O)[C@]1(OC(C)=O)ON2C[C@H]2[C@@H]1N2C(C)=O`, the call in assay [18], in assay [5], in [6] and in assay [9] was inactive.
Turning to `CCC(C)c1ccc(O)cc1` (stereo unspecified), the result in assay [18], in assay [5], in assay [6], in [10], in assay [11] and in [14] was inactive. Moreover, the call in [15] was inactive. In addition, the AC50 was 20 µM (active) in [7], 20 µM (active) in assay [8], 30 µM (active) in [12] and 29.6 µM (active) in [13].
Consider `Nc1ccc(Cl)cc1N`, for which the outcome in [1], in [2], in assay [3], in assay [4], in assay [5] and in assay [6] was inactive. Moreover, the result in [9] was inactive.

For the origin of these results see PubChem BioAssay (EPA / NIEHS).
